Tested on: Vero E6 infected with SARS-CoV-2
Assay: inhibition of SARS-CoV-2 cytopathic effect; higher = more antiviral protection, active = above 15
Conditions: 48 h

Measured: inhibition of SARS-CoV-2 cytopathic effect

O=C(O)[C@H](Cc1ccc(Nc2nccc3ccncc23)cc1)NC1=C(Br)C(=O)C12CCCCC2
inactive: 1 nM 0.12% | 8.33 nM 0.67% | 100 nM -0.71% | 833.33 nM -0.14% | 10000 nM 2.62%

Nc1cccc(-c2cc3c(Oc4cccc(O)c4)ncnc3[nH]2)c1
inactive: 1 nM 4.09% | 8.33 nM 0.18% | 100 nM -2.41% | 833.33 nM -3.87% | 10000 nM -11.4%

CC(=O)N(O)[C@@H]1c2cc(C#N)ccc2OC(C)(C)[C@H]1O
inactive: 1 nM -2.54% | 8.33 nM 0.31% | 100 nM 1.05% | 833.33 nM 0.36% | 10000 nM 3.02%

CC(C)(C)[C@H]1CC[C@H](CC2=C(O)C(=O)c3ccccc3C2=O)CC1 [buparvaquone]
inactive: 1 nM 1.01% | 8.33 nM 3.57% | 100 nM 2.36% | 833.33 nM 0.32% | 10000 nM -5.12%

CCC/N=C1\S/C(=C\c2ccc(OC[C@H](O)CO)c(Cl)c2)C(=O)N1c1ccccc1C [ponesimod]
inactive: 1 nM -1.82% | 8.33 nM -0.6% | 100 nM -2.77% | 833.33 nM -2.51% | 10000 nM -0.58%

C=C[C@@H]1C[C@]1(NC(=O)[C@@H]1C[C@@H]2CN1C(=O)[C@H](C(C)(C)C)NC(=O)O[C@@H]1C[C@H]1CCCCCc1nc3ccc(OC)cc3nc1O2)C(=O)NS(=O)(=O)C1CC1 [grazoprevir]
inactive: 1 nM -0.59% | 8.33 nM -3.18% | 100 nM -2.52% | 833.33 nM 1.78% | 10000 nM 1.23%

CCc1ccc(/C=C/C(=O)Nc2ccc(C(C)=O)cc2)o1 [heclin]
inactive: 1 nM -2.06% | 8.33 nM -1.28% | 100 nM -7.85% | 833.33 nM -6.86% | 10000 nM -5.66%

O=C(c1ccccn1)c1cnn2c(-c3ccncc3)ccnc12 [ocinaplon]
inactive: 1 nM 0.32% | 8.33 nM -1.43% | 100 nM -0.52% | 833.33 nM -3.04% | 10000 nM -0.62%

C[C@H](N/C(=N/C#N)Nc1cccc2ncccc12)c1ccccc1
inactive: 1 nM -1.75% | 8.33 nM -2.48% | 100 nM -3.44% | 833.33 nM 1.32% | 10000 nM 1.97%

Cn1cc(-c2cnc3ccc4ccc(CS(=O)(=O)NCc5ccccn5)cc4c(=O)c3c2)cn1
inactive: 1 nM 1.02% | 8.33 nM 0.57% | 100 nM 1.94% | 833.33 nM 3.38% | 10000 nM 1.59%

C[C@@]1(O)[C@H](O)[C@@H](CO)O[C@H]1n1cnc2c(NC3CCCC3)nc(Cl)nc21
inactive: 1 nM 1.63% | 8.33 nM 2.06% | 100 nM 1.32% | 833.33 nM 0.53% | 10000 nM -0.13%

c1cc2c(cc1C1CCCCC1)c1c3n2CCNC3CCC1 (stereo not given) [tetrindole]
active: 10000 nM 20.8%
inactive: 1 nM 1.68% | 8.33 nM 1.55% | 100 nM -2.86% | 833.33 nM -1.8%

O=C(O)CCc1ccc(NCc2cccc3c2CCCN3CCOc2ccccc2)cc1F
inactive: 1 nM 2.94% | 8.33 nM 4.34% | 100 nM -0.81% | 833.33 nM 1.53% | 10000 nM 0.9%

Cc1nnc2n1-c1sc(CCC(=O)N3CCOCC3)cc1C(c1ccccc1Cl)=NC2 [apafant]
inactive: 1 nM 2.67% | 8.33 nM -1.44% | 100 nM 0.93% | 833.33 nM 1.94%
active: 10000 nM 29%

O=C(O)c1cc(N2N=C(C(F)(F)F)/C(=C/c3ccc(-c4ccccc4)o3)C2=O)ccc1Cl
inactive: 1 nM 0.12% | 8.33 nM 1.11% | 100 nM 0.66% | 833.33 nM 0.57% | 10000 nM 3.69%

C#C[C@]1(O)CC[C@H]2[C@@H]3CCc4cc(OC)ccc4[C@H]3CC[C@@]21C [mestranol]
inactive: 1 nM 0.06% | 8.33 nM 0.82% | 100 nM 0.83% | 833.33 nM 0.76% | 10000 nM -0.67%

Cc1ccc(/C=C2/C(=O)C3(C)CCC2C3(C)C)cc1 (stereo not given) [3-(4-methylbenzylidene)camphor]
inactive: 1 nM 0.22% | 8.33 nM 0.95% | 100 nM 2.26% | 833.33 nM 0.01% | 10000 nM 0.05%

O=C(O)C(=O)Nc1cccc(-c2nnn[nH]2)c1 [acitazanolast]
inactive: 1 nM -1.24% | 8.33 nM -0.89% | 100 nM -0.76% | 833.33 nM -1.09% | 10000 nM -0.46%

Reference: the supplement of paper PMC13380429
